Test results as given in the supplement of paper PMC3334620.
Whole data set: some 33,000 sequences, median “E-score (-0.5 to 0.5)” near -0.043, cut for the highest 2% near 0.37. Shown is part of a subset that was picked to be rich in the highest values.

What follows are sequences tested against T1, Upc2 (UniProt Q12151) (assay: PBM E-score (8-mer binding enrichment) (E-score (-0.5 to 0.5)); higher = stronger / more preferred TF binding). Details: protein concentration: 200 nM; construct: GST-full length.
T1 sequence: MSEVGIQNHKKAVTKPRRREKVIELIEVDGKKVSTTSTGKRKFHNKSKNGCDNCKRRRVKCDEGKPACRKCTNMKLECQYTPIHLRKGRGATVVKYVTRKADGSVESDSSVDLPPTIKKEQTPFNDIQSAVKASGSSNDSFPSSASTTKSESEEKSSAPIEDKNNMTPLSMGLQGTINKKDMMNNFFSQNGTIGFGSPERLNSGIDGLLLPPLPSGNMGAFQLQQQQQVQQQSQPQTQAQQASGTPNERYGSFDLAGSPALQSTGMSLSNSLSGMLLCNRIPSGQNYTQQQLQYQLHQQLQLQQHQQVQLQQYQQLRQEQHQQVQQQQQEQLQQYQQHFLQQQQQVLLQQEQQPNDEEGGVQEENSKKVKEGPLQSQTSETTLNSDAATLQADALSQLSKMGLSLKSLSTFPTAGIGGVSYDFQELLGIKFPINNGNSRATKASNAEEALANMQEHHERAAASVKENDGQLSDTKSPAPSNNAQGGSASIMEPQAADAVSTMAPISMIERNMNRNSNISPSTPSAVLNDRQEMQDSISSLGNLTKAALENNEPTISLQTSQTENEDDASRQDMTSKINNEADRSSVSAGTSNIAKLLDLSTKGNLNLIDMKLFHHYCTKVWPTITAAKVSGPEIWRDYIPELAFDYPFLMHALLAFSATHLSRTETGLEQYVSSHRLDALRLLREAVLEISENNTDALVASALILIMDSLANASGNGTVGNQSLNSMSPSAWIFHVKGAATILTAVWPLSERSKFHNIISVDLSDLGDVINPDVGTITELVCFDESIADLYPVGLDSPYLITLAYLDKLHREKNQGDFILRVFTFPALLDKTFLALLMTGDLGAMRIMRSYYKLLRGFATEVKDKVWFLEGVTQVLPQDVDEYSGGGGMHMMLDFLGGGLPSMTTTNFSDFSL
Procedure, shortened: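 Yeast transcription factors, full-length or as DNA-binding domains, were expressed with a GST tag using PURExpress in vitro transcription/translation. At about 100-200 nM they were applied to universal all-10-mer Agilent arrays, double-stranded by primer extension on fresh or once-stripped slides. Fluorescent anti-GST detected bound protein, and masliner normalised the scans. E-scores for ungapped eight-base words, pooled with reverse complements, came from the Universal PBM Analysis Suite.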

Sequence | PBM E-score
AATCTGAC | -0.119
ACCATCTG | -0.225
CCACTTCG | 0.0558
ATCGAGAG | 0.0513
CTAACGAA | 0.287
ACGAGGTC | 0.371
AGACCGTA | 0.287
CTGTACAC | 0.152
ATCACAGA | -0.155
AGTTTATC | 0.115
CGGGACCC | -0.177
GGACCTTA | 0.00047
CCGACACC | 0.0358
ATAGTTTG | -0.0286
GGGTTACC | 0.0304
CGCGTTCC | 0.223
CGGTTCAC | -0.117
ACAGATGC | -0.00973
CTATCGTA | 0.43
GACGTAAC | 0.0258
AACGAGCC | 0.449
GACGAGGA | -0.00176
CAAAGAAC | -0.0158
CGCAGTCA | -0.228
AGACGAGA | 0.184

Sequence | PBM E-score
ATTTCGTG | 0.0688
GGACGGGA | -0.0849
CGTACGCA | 0.345
AAGTACGA | 0.407
GAGTGTGA | 0.156
GTTGTCAA | -0.00594
CTAGAGCA | -0.192
AGTACAAC | -0.0045
AAGAAGGC | -0.216
AAACCTGT | 0.225
GTCGCTGA | -0.0513
CCGTAAAG | 0.395
ATCGCAAG | -0.255
ATACGTAC | 0.339
AAGTACGT | 0.154
CGCCTTGC | -0.288
ACGAAGGG | 0.287
AAAGAATA | 0.091
AAATGAAC | 0.118
TCGTAAGA | 0.399
GAAAACTC | -0.114
ACTTATGG | -0.159
AACGACGG | 0.437
AGGCGTGC | -0.0583
CGTTAACG | 0.422

Sequence | PBM E-score
TAGTAAAA | 0.0664
AGTCGTAC | 0.452
ACCGAGAT | 0.126
GGACGAAA | -0.0427
CTGAACGA | 0.472
CACGACAG | 0.0499
AACGACTT | 0.305
CTTAACCA | -0.0796
ATCTACGA | 0.313
AGTATGAC | 0.0571
AGAGGCCT | -0.0685
GGTCGTTA | 0.358
GTCCACAA | -0.215
CCGTTTCG | 0.255
ACGTAAAC | 0.345
CCTAAACA | -0.063
AACATCCA | -0.0529
AATACGTA | 0.196
GCTCCTAC | 0.0461
CTTCATAA | -0.121
AGTACGCC | -0.0728
ACTTTACT | -0.151
CCCGTAGG | -0.0508
AGAGATGA | -0.204
CCACTGTA | 0.0804

Sequence | PBM E-score
ACTTGTCA | -0.235
AGATACGA | 0.454
AACGAATC | 0.39
ACGATACA | 0.279
GGAAGAAA | -0.136
GGTTGACA | -0.0866
CCGTACCA | 0.368
CTGTTTAC | 0.142
TCGAACGA | 0.368
GAACGGCA | 0.27
ATTTACGG | 0.297
CCAACCCA | -0.236
AGCTCGTG | 0.107
AAACGCTG | 0.244
CTTCGTAA | 0.427
GCGAGTAC | 0.204
CATTACGA | 0.316
AACGAGTT | 0.399
CAATACGG | 0.196
GCTTACTA | -0.0799
CGACTCTC | 0.179
CCGAAGGA | -0.0603
GCGAGCGA | 0.226
AACGACAG | 0.419
CCTTCGTC | 0.00619

Sequence | PBM E-score
ATATGAAG | -0.19
ATCGTGAG | -0.165
AGTATATC | 0.0604
TGTAAAAA | -0.0321
ATCTCGTA | 0.464
ATTTCGCC | 0.131
AATGAGCT | -0.163
AAAATCTG | -0.0273
GCCTCCGC | -0.121
CAGCACAA | 0.0156
TCGCCGCA | -0.0606
CCAATAGC | -0.22
CCTTAACG | 0.38
ACAGTTTC | -0.0564
AACCGGTT | 0.107
CTTCGTTC | 0.457
GCACGAGC | -0.0167
GTGGGGCA | -0.058
ACGTTTAG | 0.397
ACGAGGGC | 0.388
ATTTCAGG | -0.0274
GAACGGGC | 0.291
AGTACGTA | 0.27
CAGTGCAC | -0.136
ACCTATCA | -0.11

Sequence | PBM E-score
GTGTCGGA | 0.0733
AATGCAGA | -0.0923
CACGAGCG | 0.17
ACGAGCTG | 0.36
ACGAACGG | 0.387
CTCGTTAA | 0.466
ACACGACC | 0.154
CAGACCAG | -0.0598
AGACGAAC | 0.29
ACGTTCAA | 0.238
ACCACGTG | 0.0941
AGCGAGTG | 0.204
GTAATATA | 0.197
GTTCGTTA | 0.403
AGCGCAAC | 0.149
CGTAAAAC | 0.389
AAACGTGG | 0.255
CTTTACGC | 0.332
CGGTACAA | 0.222
CACGACCA | -0.0648
AGCTGAGA | -0.232
CTCGTAGC | 0.4
AGGGCTAC | -0.113
AGCGATAA | 0.0894
CCCAAACG | 0.431

Sequence | PBM E-score
GCCGTACA | 0.4
AAACGGCG | 0.401
GGCGTTTA | 0.378
GGTATACA | -0.0256
CGGGTACC | -0.158
GGGTACCA | -0.275
ATCATACG | 0.383
GTGGGCTA | -0.128
ACGTACAC | 0.297
AATCGAGC | 0.286
GCACGACA | 0.0592
ACCACTGG | -0.0523
AGGAACGG | 0.322
AGCAAGAG | -0.203
CACGTATG | 0.236
TCCGAACA | -0.0096
ACACGGGG | -0.0346
GTCGTAGA | 0.386
CTAAGAGA | -0.0721
GTGACCGA | 0.11
AGCTCAGA | -0.0803
AGGAGGCG | -0.326
